The values that follow come from PubChem BioAssay.

In the assay the target is Epidermal growth factor receptor (Homo sapiens) (UniProt P00533). In words: compounds binding epidermal growth factor receptor – biochemical, small-molecule microarray, 635 nm fluorescence, primary screen (AID 1104).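 Also: score merges 667 nm emission intensity with spot signal to noise over triplicate slides.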 The settings on record: EGFR binding, higher = more signal.
Chain of Epidermal growth factor receptor (Homo sapiens) (P00533 whole entry, looked up): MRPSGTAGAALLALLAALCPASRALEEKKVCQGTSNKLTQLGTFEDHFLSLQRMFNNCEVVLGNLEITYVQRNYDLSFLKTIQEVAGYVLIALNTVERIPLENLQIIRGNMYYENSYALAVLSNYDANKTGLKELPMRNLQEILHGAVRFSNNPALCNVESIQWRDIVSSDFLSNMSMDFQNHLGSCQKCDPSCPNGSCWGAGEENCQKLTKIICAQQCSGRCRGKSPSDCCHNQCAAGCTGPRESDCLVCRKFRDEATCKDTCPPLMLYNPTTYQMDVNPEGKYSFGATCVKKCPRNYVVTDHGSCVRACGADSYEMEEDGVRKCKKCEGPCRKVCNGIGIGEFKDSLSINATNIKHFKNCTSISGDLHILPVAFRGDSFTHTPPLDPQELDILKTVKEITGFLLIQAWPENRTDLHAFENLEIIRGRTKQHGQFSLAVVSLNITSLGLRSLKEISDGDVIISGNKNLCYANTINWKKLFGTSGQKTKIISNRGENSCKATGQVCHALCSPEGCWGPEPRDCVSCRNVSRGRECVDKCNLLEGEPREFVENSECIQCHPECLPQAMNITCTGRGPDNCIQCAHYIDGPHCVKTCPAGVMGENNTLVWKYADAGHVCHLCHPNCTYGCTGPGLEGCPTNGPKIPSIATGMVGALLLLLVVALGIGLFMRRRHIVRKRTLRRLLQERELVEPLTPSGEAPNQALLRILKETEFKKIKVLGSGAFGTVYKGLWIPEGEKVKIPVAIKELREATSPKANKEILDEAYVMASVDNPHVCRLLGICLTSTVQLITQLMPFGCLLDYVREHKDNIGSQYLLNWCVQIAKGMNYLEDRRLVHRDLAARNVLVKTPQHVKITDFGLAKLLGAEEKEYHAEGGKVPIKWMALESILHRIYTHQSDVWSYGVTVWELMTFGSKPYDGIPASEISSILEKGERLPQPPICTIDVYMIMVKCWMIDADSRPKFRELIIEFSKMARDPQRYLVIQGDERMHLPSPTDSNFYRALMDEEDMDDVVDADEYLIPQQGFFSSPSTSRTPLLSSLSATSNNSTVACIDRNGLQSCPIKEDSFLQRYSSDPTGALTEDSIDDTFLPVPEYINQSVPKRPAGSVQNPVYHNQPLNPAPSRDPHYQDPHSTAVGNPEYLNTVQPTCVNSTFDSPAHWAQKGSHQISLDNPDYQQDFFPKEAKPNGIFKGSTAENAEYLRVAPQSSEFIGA
Regarding `COc1ccc([Si](C)(C)[C@@H]2[C@@H](CC(=O)N3CCC[C@H]3CO)O[C@]3(C(=O)N(C)c4c(Br)cc(C)cc43)[C@H]2C)cc1`, the composite z-score is 0.35.
`CN(C)CCCCCCNC(=O)[C@H]1C[C@H]2C(=O)N[C@@H](CCCCN)C(=O)N2[C@H]1c1ccc(O)cc1` gave a composite z-score of 1.6.
Regarding `COCC(=C=CC[C@H](O)c1ccc(OCCO)cc1)C[C@H](O)c1cc(Cl)cc(Cl)c1O`, the composite z-score stood at 0.0404.
The figure for `COc1cc(C(O)C2C=CC3C(=O)N(c4ccccc4)C(=O)C3N2Nc2ccc(C#N)cc2)cc(OC)c1OC` (stereo not given) is -0.209.
Compound `N#Cc1ccc(NN2C(C(O)c3ccc([N+](=O)[O-])cc3)C=CC3C(=O)N(c4ccccc4)C(=O)C32)cc1` (stereo not given) yielded a composite z-score of 0.0159.
As for `CC(=O)NCCCC[C@@H]1NC(=O)[C@@H]2C[C@H](C(=O)NCCCCCCNC(=O)CS)[C@H](c3ccc(O)cc3)N2C1=O`, the figure is -0.755; as for `CCOC(=O)C[C@H]1[C@H](OC(=O)Cc2ccc3c(c2)OCO3)[C@@H](NC(=O)c2ccc(-c3ccccc3)cc2)c2cc(OCCCO)ccc2N1C(=O)c1ccccc1`, 0.457.
`O=C1O[C@@H](c2ccccc2)[C@@H](c2ccccc2)N2[C@@H](c3ccccc3OCCO)[C@]3(C(=O)Nc4ccc(C#CC5(O)CCCCCC5)cc43)[C@@H](C(=O)Nc3nc4ccccc4s3)[C@H]12` yielded a composite z-score of 0.369.
The figure for `Cc1ccccc1C(O)C1C=CC2C(=O)N(C)C(=O)C2N1N1CCCCC1` (stereo not given) is 0.628; for `COCCOC(=O)N1C(=O)[C@@]2(c3ccccc31)[C@H](C(=O)Nc1nc3ccccc3s1)[C@H]1C(=O)O[C@H](c3ccccc3)[C@H](c3ccccc3)N1[C@@H]2c1ccc(OCCO)cc1` it is 0.331; for `CC(C)C[C@@H]1NC(=O)[C@H]2C[C@@H](C(=O)NCCCCCNC(=O)CS)[C@@H](c3cccc(OCCO)c3)N2C1=O` it is 1.08.
In turn, `COc1ccc(C#Cc2ccc3c(c2)[C@]2(C(=O)N3)[C@H](c3ccc(O)cc3)N3[C@H](c4ccccc4)[C@H](c4ccccc4)OC(=O)[C@H]3[C@@H]2C(=O)NC[C@H](O)c2ccccc2)cc1` had a composite z-score of 0.206.
The figure for `O=C1OCC=C[C@H]2OC34C=CCN(c5ccc(Cl)cc5)C(=O)[C@H]3N(CCCCCCO)C(=O)[C@@H]4[C@@H]12` (stereo not given in full) is -1.78; for `C=CCOC(=O)[C@H]1[C@@H]2C(=O)O[C@@H](c3ccccc3)[C@@H](c3ccccc3)N2[C@@H](c2ccc(OCCOC(=O)[C@@H]3C[C@@H]4C(=O)N5CCC[C@H]5C(=O)N4[C@@H]3c3ccc(O)cc3)cc2)[C@]12C(=O)Nc1ccccc12` it is 0.586.
The compound `CCCC[C@H]1OB(O)C[C@H]2C1=C(C)C[C@H]1C(=O)N(Cc3ccccc3)C(=O)[C@H]12` showed a composite z-score of 0.244.
Turning to `CCCC[C@@H]1C[C@H]1[C@@H](NC(=O)c1ccc(-c2ccccc2)cc1)c1ccc(-c2ccccc2)cc1`, the composite z-score came to 1.21.
`COCC(=C=CC[C@@H](O)c1ccc(CO)o1)CCO` displayed a composite z-score of 0.614.
On to `Cc1ccc(S[C@]2(C(=O)NCc3ccccc3)CC(=O)N(Cc3ccccc3Cl)[C@@H]2c2ccc(CO)cc2I)cc1`, for which the composite z-score is -1.17.
Regarding `CC=CC(O)C1C=CC2C(=O)N(c3ccccc3)C(=O)C2N1Nc1ccc(C(C)C)cc1` (stereo not given), the composite z-score came out at 0.122.
In turn, `COCCOC(=O)N1C(=O)[C@@]2(c3ccccc31)[C@H](C(=O)NC[C@H](O)c1ccccc1)[C@H]1C(=O)O[C@H](c3ccccc3)[C@H](c3ccccc3)N1[C@@H]2c1ccc(OCCO)cc1` displayed a composite z-score of 1.13.
As for `[N-]=[N+]=NCc1ccccc1C[C@@]1(C(=O)NCC(O)CO)N=C(c2ccc(OCCCO)cc2)O[C@@H]1c1ccccc1CN=[N+]=[N-]` (stereo not given in full), the composite z-score was -0.747.
Compound `COc1ccc(C#Cc2ccc3c(c2)[C@]2(C(=O)N3)[C@H](C(=O)NC[C@H](O)c3ccccc3)[C@H]3C(=O)O[C@H](c4ccccc4)[C@H](c4ccccc4)N3[C@@H]2c2ccccc2OCCO)cc1` showed a composite z-score of 0.186.
Turning to `COC(=O)[C@@]1(Cc2ccccc2)[C@H]2c3cc(C(=O)N(C)C)n(Cc4cc(C)n(C)n4)c3C[C@H]2CN1C(=O)c1ccccc1`, the composite z-score turned out to be 0.3.
In the case of `C#CCN(C(/C=C/c1ccccc1)CO)C(C(=O)O)c1ccccc1` (stereo not given), the composite z-score was -0.0139.
The figure for `COc1ccc([Si](C)(C)[C@@H]2[C@@H](CCn3cc([C@H](O)c4ccccc4)nn3)O[C@]3(C(=O)N(Cc4cccc(N5CCOC5=O)c4)c4ccccc43)[C@H]2C)cc1` is -0.901; for `Cc1ccc(S[C@]2(C(=O)O)CC(=O)N(C3Cc4ccccc4C3)[C@@H]2c2ccc(CO)cc2I)cc1` it is -1.04; for `CCOC(=O)C[C@H]1[C@H](OC(=O)c2ccc(-c3ccccc3)cc2)[C@@H](NC(=O)Cc2ccc(OC)cc2)c2cc(OCCCO)ccc2N1C(=O)c1ccc2ccccc2n1` it is -0.127.
In the case of `COc1ccc([Si](C)(C)[C@@H]2[C@@H](CC(=O)N(CCO)Cc3ccccc3)O[C@]3(C(=O)N(C)c4ccccc43)[C@H]2C)cc1`, the composite z-score stood at 0.749.
The compound `O=c1cccc(C=Cc2ccccc2)o1` returned a composite z-score of -1.16.
In turn, `O=C1OCC=C[C@H]2OC34C=CCN(c5ccc6ccccc6c5)C(=O)[C@H]3N(CCCO)C(=O)[C@@H]4[C@@H]12` (stereo not given in full) yielded a composite z-score of -1.15.
For `COCCOC(=O)N1C(=O)[C@@]2(c3cc(C#CC4=CCCCC4)ccc31)[C@H](C(=O)N1CCc3cc(OC)c(OC)cc3C1)[C@H]1C(=O)O[C@H](c3ccccc3)[C@H](c3ccccc3)N1[C@@H]2c1ccccc1OCCO`, the composite z-score came to 0.501.
`COCCOC(=O)N1C(=O)[C@@]2(c3cc(C#CCC(C(=O)OC)C(=O)OC)ccc31)[C@H](c1ccccc1OCCO)N1[C@H](c3ccccc3)[C@H](c3ccccc3)OC(=O)[C@H]1[C@@H]2C(N)=O`: the composite z-score is 0.249.
Take `CC(C)OC(=O)CC(=O)CC(O)c1ccc(C#N)cc1` (stereo not given): the composite z-score was -0.361.
`COC(=O)[C@@]1(Cc2ccc(OC)cc2)[C@H]2c3cc(C(=O)N(C)C)n(Cc4c(OC)[nH]cc(C)c4=O)c3C[C@H]2CN1C(=O)c1ccccc1` had a composite z-score of 0.197.
On to `O=C1C[C@@](C(=O)NC2CC2)(c2ccc([N+](=O)[O-])cc2)[C@@H](c2ccc(CO)cc2)N1CC12CC3CC(CC(C3)C1)C2`, for which the composite z-score turned out to be 0.1.
